# From paper PMC5540273 (PLoS ONE, 2017)
# Assays:
# Conditions in all cases: concentration: 1 μM, replicates: in singlicate; n = 1
# PRKR = test system: T1, PRKR
# T1 construct: gene EIF2AK2
# PRKX = test system: PRKX
# PRP4 = test system: PRP4
# PYK2 = test system: T2, PYK2
# T2 construct: gene PTK2B
# QSK = test system: QSK
# RAF1 = test system: RAF1
# RET = test system: RET
# RIOK1 = test system: RIOK1
# RIOK2 = test system: RIOK2
# RIOK3 = test system: RIOK3
# RIPK1 = test system: RIPK1
# RIPK2 = test system: RIPK2
# RIPK4 = test system: RIPK4
# RIPK5 = test system: RIPK5
# ROCK1 = test system: ROCK1
# ROCK2 = test system: ROCK2
# ROS1 = test system: ROS1
# [1] = test system: RPS6KA4(Kin.Dom.1-N-terminal)
# [2] = test system: RPS6KA4(Kin.Dom.2-C-terminal)
# [3] = test system: RPS6KA5(Kin.Dom.1-N-terminal)
# 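Further: KINOMEscan kinase panel screen.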
Compound,%Inh (PRKR) [%],%Inh (PRKX) [%],%Inh (PRP4) [%],%Inh (PYK2) [%],%Inh (QSK) [%],%Inh (RAF1) [%],%Inh (RET) [%],%Inh (RIOK1) [%],%Inh (RIOK2) [%],%Inh (RIOK3) [%],%Inh (RIPK1) [%],%Inh (RIPK2) [%],%Inh (RIPK4) [%],%Inh (RIPK5) [%],%Inh (ROCK1) [%],%Inh (ROCK2) [%],%Inh (ROS1) [%],%Inh [1] [%],%Inh [2] [%],%Inh [3] [%]
Cc1cc(N2CCC(NS(=O)(=O)c3ccc(F)cc3)CC2)nc(Nc2cccc(C#N)c2)n1.O=C(O)C(F)(F)F [GSK1653537],0,0,3,37,9,0,29,45,0,25,57,0,4,0,0,0,7,0,0,28
Nc1nc(-c2ccc3c(N)n[nH]c3c2)cc(N2CCCCC2)n1 [GSK2228768],6,35,0,0,0,7,1,64,9,28,0,0,7,0,0,0,6,4,0,6
O=C(c1ccc(-c2cc(-c3c[nH]nc3-c3ccccn3)ccn2)cc1)N1CCCC1 [GW792479],4,0,12,7,0,43,5,10,0,19,1,9,5,0,0,0,0,13,0,0
Oc1ccc2ncnc(Nc3ccc(OCc4ccccc4)cc3)c2c1 [GI262866],0,11,26,0,10,18,12,18,4,10,1,100,6,0,0,0,0,8,0,4
CC(=O)Nc1n[nH]c2ncc(-c3ccccc3)cc12 [SB-548492],8,0,1,12,21,0,0,38,17,31,8,0,24,33,3,1,22,9,17,3
FC(F)(F)c1cc(Nc2nccc(-c3c(-c4ccc(Cl)cc4)nn4ncccc34)n2)ccc1Cl [GW829351],26,0,14,0,0,1,0,0,0,0,0,6,0,0,50,0,0,0,0,0
Fc1cccc(COc2ccc(Nc3ncnc4sc(-c5ccc[nH]5)cc34)cc2Cl)c1 [GW707818],3,4,25,0,0,18,14,22,0,40,34,31,0,16,27,21,8,10,0,99.9
COC(=O)c1cccc(NC(=O)NCCNc2ccnc(Nc3ccc(F)cc3)n2)c1 [GSK1379883],0,4,46,0,0,11,0,23,0,31,22,0,2,0,25,5,17,23,0,22
COc1ccc(NC(=O)Nc2ccc(C)c(-c3ccc(C(=O)Nc4ccncc4)cc3)c2)cc1 [GSK1398475],0,10,19,3,0,50,0,31,0,8,16,2,1,0,0,0,0,0,0,0
Cl.Cn1ccc(-c2cccc(Nc3ccnc4cc(-c5nccs5)ccc34)c2)n1 [GW525701],5,0,61,45,4,18,5,14,22,0,0,16,23,0,26,39,0,0,0,24
Cc1ccc(NC(=O)c2cccc(C#N)c2)cc1-c1ccc(C(=O)Nc2ccncc2)cc1 [GSK1398463],0,14,0,1,3,51,7,21,0,0,2,3,38,8,22,0,0,9,0,26
CS(=O)(=O)CCNCc1nc(-c2ccc3ncnc(Nc4ccc(OCc5cccc(F)c5)c(Cl)c4)c3c2)cs1.Cl [GW583340],0,0,0,0,0,1,0,10,0,17,2,42,6,1,5,0,0,10,0,0
CN1CCC(n2cnc(-c3ccc(F)cc3)c2-c2ccnc(NC3CCNCC3)n2)CC1 [SB-229482],0,0,0,11,0,46,20,25,8,22,0,0,45,7,35,25,0,14,0,1
Cc1cccc(-c2nc(Nc3ccc4[nH]nnc4c3)c3ccccc3n2)n1 [GW867587],0,0,0,0,0,0,0,0,0,0,0,0,0,0,49,0,0,0,0,0
CCc1nc(-c2cccc(N(C)S(=O)(=O)c3ccccc3)c2)c(-c2ccnc(Nc3ccc(N4CCN(C(C)=O)CC4)nc3)n2)s1 [GSK1645895],17,23,16,0,1,18,0,17,5,15,0,90,18,10,0,0,0,0,0,0
